# HIF activator – HIF pathway transcriptional activators, primary screen, cell-based, U2OS HRE-luciferase, luminescence. activation, % at 7.5 µM (by protocol). hit rate 0.32% among 300,000. AID 1910, 2009. U2OS HRE-luciferase reporter; normalized: DMSO 0%, desferrioxamine 100%;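 active = mean activation of at least 10% of the iron chelator positive control signal, with at least half of replicates also reaching 10%; inconclusive = mean and replicate majority disagree about reaching 10%; inactive = mean and most replicates under 10%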
# aSyn 5UTR inh – MLPCN primary screen, SNCA 5' untranslated region; AID 1813, 2009; inhibition, % (tested at 7.5 µM); hit rate 0.82% among 300,000; alpha-synuclein 5'UTR reporter, inhibitor activity; in the data active = inhibition above about 60%; inconclusive = no clear call, values can overlap the other calls;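 note: H4 neuroglioblastoma cells stably carrying SNCA 5'UTR luciferase fusion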
# Wee1 degr inh – Wee1 degradation inhibitors, primary screen, cell-based, HeLa, Wee1K328M-luciferase, luminescence; Wee1-like protein kinase (Homo sapiens), P30291; HeLa Luc-Wee1K328M stability; 100% = proteasome inhibitor MG132 effect; reporter increase, % at 5 µM; hit rate 1.2% among 220,000; AID 1321, 2008;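 active = activation above the mean of all tested compounds plus 3 SD, set per screening run, cut at about 8.8% in these data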;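 note: cells exposed to compound for 20 h before luminescence read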
# Target sequence (P30291 whole entry K328M): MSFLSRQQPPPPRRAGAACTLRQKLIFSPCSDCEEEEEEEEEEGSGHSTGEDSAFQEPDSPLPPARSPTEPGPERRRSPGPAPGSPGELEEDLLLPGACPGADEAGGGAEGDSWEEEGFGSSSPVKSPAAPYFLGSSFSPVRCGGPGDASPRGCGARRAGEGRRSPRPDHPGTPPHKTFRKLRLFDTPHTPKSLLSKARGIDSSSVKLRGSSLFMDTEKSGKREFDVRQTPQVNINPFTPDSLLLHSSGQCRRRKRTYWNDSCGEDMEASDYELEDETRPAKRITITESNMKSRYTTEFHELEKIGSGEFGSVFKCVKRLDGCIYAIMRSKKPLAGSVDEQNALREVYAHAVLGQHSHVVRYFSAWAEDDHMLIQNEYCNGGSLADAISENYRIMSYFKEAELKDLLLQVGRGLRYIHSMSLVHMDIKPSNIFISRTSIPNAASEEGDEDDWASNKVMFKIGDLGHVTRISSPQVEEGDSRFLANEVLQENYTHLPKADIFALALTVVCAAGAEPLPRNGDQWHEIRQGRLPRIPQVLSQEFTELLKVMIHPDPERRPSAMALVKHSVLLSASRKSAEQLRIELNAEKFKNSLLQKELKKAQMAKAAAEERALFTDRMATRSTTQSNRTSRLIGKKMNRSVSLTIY
# Platelet DG rel – inhibitors of platelet dense granule secretion, primary screen, cell-based, MLPCN, human platelets. human platelet-rich plasma, SFLLRN dense granule ATP release, luminescence. inhibition, %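 (compounds screened at 7.5 µM in platelet-rich plasma)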. hit rate 0.22% among 300,000. AID 1663, 2009;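 active = mean replicate score, as percent of positive control, at or above 50; inconclusive = mean below 50 but at least one replicate at or above 50; inactive = mean and every replicate below 50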
# KLF5 inhibitor – KLF5 expression inhibitors, primary screen, DLD-1 cells, luminescence | DLD-1 KLF5 promoter-luciferase reporter | hit rate 0.23% among 290,000 | inhibition, % at 5 µM;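 active = inhibition above a per-plate limit of that plate's mean compound inhibition plus 3 SD, cut at about 60% in these data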;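 note: higher means less KLF5 promoter-driven luciferase light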
# KLF5 confirm – KLF5 expression inhibitors, confirmation, DLD-1 cells, luminescence | shares compounds with KLF5 inhibitor | DLD-1 KLF5 promoter firefly luciferase reporter | inhibition, % at 4 µM | hit rate 79% among 610 | AID 1834, 2009;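 active = inhibition above a set limit taken from the earlier primary screen, cut at about 63% in these data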
# IEC-6 tox trip – cytotoxicity in rat IEC-6 cells, cytotoxicity control for KLF5 inhibitor project, cell-based, luminescence, triplicate; shares compounds with KLF5 inhibitor; IEC-6 rat intestinal cells, viability luminescence; inhibition, % at 4 µM; hit rate 56% among 610; AID 1905, 2009; in the data active = inhibition above about 23%;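 note: cells exposed to compounds for 48 hours before viability read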
# Numbers stand for hits; 0 = inactive; ? = inconclusive; - = no result given. Hits are enriched below; roughly 2.1% of the tested compounds scored in any of these assays.
SMILES,HIF activator,aSyn 5UTR inh,Wee1 degr inh,Platelet DG rel,KLF5 inhibitor,KLF5 confirm,IEC-6 tox trip
COc1ccc(Cl)cc1NC(=O)CN(C)CC(=O)Nc1ccc(C)cc1Br,-,-,0,-,0,-,-
CC[n+]1c(/C=C2\Sc3ccccc3N2C)ccc2cccc(C)c21,0,115.8,0,0,68.3,114.9,55.5
COc1cc(SC)ccc1C(=O)Nc1ccccn1,0,0,0,0,0,-,-
C=C(C)COc1ccc(-c2n[nH]c(C)c2-c2ccc(OC)c(OC)c2)c(O)c1,0,0,0,0,62.6,69.5,27.9
COC(=O)c1[nH]c2ccccc2c1CN1CCOCC1,0,0,-,0,0,-,-
CCCCOC(=O)Nc1ccc(N2CCOCC2)cc1,0,0,0,0,0,-,-
O=C1C(Nc2ccccc2)=C(N2CCCCC2)C(=O)c2ccccc21,0,0,0,0,63.8,72.6,0
COc1ccc(C(=O)Nc2nc3ccccc3s2)c(OC)c1,0,79.2,-,82.8,101.0,79.8,0
Cc1ccc2nc(-c3ccc4c(c3)OCCO4)cn2c1,0,110.5,0,0,103.2,106.1,57.1
COc1ccc(/C=C/C(=O)NC2CCCCCCC2)cc1S(=O)(=O)N1CCOCC1,0,0,0,0,0,-,-
Clc1ccccc1CN1CCC(Cc2ccccc2)CC1,0,0,0,0,0,-,-
COc1cccc(C(C(=O)NCc2ccccc2)N(C(=O)c2csnn2)C2CC2)c1 (centres undefined),0,0,-,0,0,-,-
CC(C)(C)c1ccc(C(=O)O/N=C(\N)c2ccccn2)cc1,0,94.0,-,0,88.8,96.1,0
COc1ccc(-c2cc(C(=O)O)nc3ccc4ccccc4c23)cc1OC,0,0,0,0,0,-,-
C#CCOc1ccccc1CNC1CCN(Cc2ccccc2)CC1,0,0,-,0,0,-,-
CCOC(=O)C(C)Oc1cccc2c(=O)n(CC(=O)NCc3ccccc3)ccc12 (centres undefined),0,72.6,0,0,63.1,83.6,57.5
O=C(CSc1nc2ccsc2c(=O)n1CC1CCC(C(=O)O)CC1)NCCc1ccc(Cl)cc1 (centres undefined),-,0,-,0,0,-,-
O=C(/C=C/c1ccccc1)Nc1cccc(C(=O)O)c1,0,94.5,0,0,102.3,101.1,0
COc1ccccc1NC1=C(N2CCCCC2)C(=O)c2ccccc2C1=O,0,0,0,0,80.5,89.6,0
CCCC1=Nc2cc(C(=O)NCCCOCC)ccc2Sc2ccccc21,0,66.5,0,0,80.4,86.2,71.4
OC12CC3C[C@H](C1)C(N1CCOCC1)[C@@H](C3)C2 (some centres undefined),0,0,-,0,0,-,-
O=C(NC(Nc1nc2ccc([N+](=O)[O-])cc2s1)(C(F)(F)F)C(F)(F)F)c1ccccc1Cl,0,85.7,0,0,76.8,87.0,90.5
CCc1cc(C(=O)Nc2ccc(S(=O)(=O)NC3=NCCCCC3)cc2)sc1C,0,0,-,0,-,-,-
COc1ccc(OC)c2[nH]c(C(=O)N/N=C/c3ccccc3O)cc12,?,0,-,0,96.1,90.5,0
COc1cccc(NC(=O)C2CCN(C(=O)[C@@H]3Cc4ccccc4CN3)CC2)c1,0,0,-,0,0,-,-
SMILES,HIF activator,aSyn 5UTR inh,Wee1 degr inh,Platelet DG rel,KLF5 inhibitor,KLF5 confirm,IEC-6 tox trip
CC1(C)CN(c2ccccc2)N(Cc2ccc(F)cc2)C1=O,0,0,0,0,0,-,-
CCCC1=Nc2cc(C(=O)NCCCOC(C)C)ccc2Sc2ccccc21,0,0,0,0,62.2,0,0
COc1ccc2nc(SCC(=O)NC3CCCC3)c(C)cc2c1,0,0,-,0,71.4,84.9,0
CCCOCc1ccc(O)c2ncccc12,0,0,0,0,0,-,-
CCC1=Nc2cc(C(=O)NCc3ccco3)ccc2Sc2ccc(C)cc21,0,104.2,0,0,74.9,88.1,67.2
CCCC(=O)NC(c1ccco1)c1cc(Cl)c2cccnc2c1O (centres undefined),0,0,0,0,0,-,-
O=C(CCCCC(=O)Nc1ccccc1Cl)Nc1ccccc1Cl,0,0,-,0,0,-,-
O=C(COc1ccc(F)cc1)c1c(O)cc(O)cc1O,0,0,0,0,0,-,-
NC(=NC1CCCCC1)NS(=O)(=O)c1ccccc1,0,0,-,0,0,-,-
Oc1ccc(Cl)cc1N=Nc1ccccc1,0,0,-,0,0,-,-
COc1cc(C(=O)c2cocc2C(=O)c2ccc3c(c2)OCO3)cc(OC)c1OC,0,66.7,0,-,63.1,76.0,53.7
O=C(Nc1ncc([N+](=O)[O-])s1)c1ccc2c(c1)OCO2,0,102.6,-,80.4,76.3,0,35.5
CN(CCO)c1ccc(-c2nn(C)c(=O)c3ccccc23)cc1[N+](=O)[O-],0,0,0,0,0,-,-
Cc1ccc(CNC(=O)c2ccc(OCC3CCCO3)cc2)cc1 (centres undefined),0,0,0,0,0,-,-
O=C(Cc1ccc(N2CCNC2=O)cc1)N1CCCC(Nc2ccc(F)c(F)c2)C1 (centres undefined),0,0,-,0,67.1,69.3,61.6
CCCCC(=O)NC(c1ccc(N(C)C)cc1)c1ccc2cccnc2c1O (centres undefined),88.6,62.4,-,0,84.5,88.5,64.4
COc1ccc(/C=N/Nc2ccc(C(=O)O)cc2)cc1OC,0,0,0,0,0,-,-
Cc1ccc(S(=O)(=O)NCC(C)n2cncn2)cc1 (centres undefined),0,0,-,0,0,-,-
CCCCC(=O)NC(c1ccc(N(CC)CC)cc1)c1ccc2cccnc2c1O (centres undefined),96.9,67.9,-,0,68.5,85.2,43.8
CC1=Nc2cc(C(=O)NCCCOC(C)C)ccc2Sc2ccc(C)cc21,0,76.6,0,0,74.2,84.9,59.3
CCOc1ccccc1NC(=O)Cn1nnc(C(=O)NCc2ccco2)c1N,0,84.6,0,-,76.3,88.1,63.8
C/C(=N\NC(=O)c1ccc(OC2CCCC2)cc1)c1ccc(O)cc1,0,0,-,0,0,-,-
c1coc(CNc2nc3ccccc3s2)c1,0,0,-,0,0,-,-
CCOC(=O)CSc1nc(=O)n2cc(C)ccc2n1,0,0,0,0,0,-,-
COc1ccc(NC(=O)c2csc3c2CCCCC3)c(OC)c1,0,0,0,0,0,-,-

# Screening data deposited in PubChem by several laboratories.
